14 molecules from PubChem BioAssay (EPA / NIEHS) can be followed below.

“And” between values parts separate entries of the source, which are not always exact repeats. Equal values may be shown once. Records with an inconclusive call do not appear. The source made the active and inactive calls. The calls were made as follows, unless noted: active = hit-call score of the fitted dose curve at least 0.9, where 1 is the maximum; inconclusive = response in the unintended direction; inactive = score below 0.9.

A word on the AC50: it is the concentration giving half of the maximal activity seen.

For test [1], the target named is THRB (gene 7068) (UniProt P10828). Kind of test: TOX21_TRB_BLA_Antagonist_Followup_ratio: Tox21 Thyroid Hormone Receptor beta Antagonism Beta-lactamase (BLA) Follow-Up Assay, Ratio (AID 2283958). An outline of the steps: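 HEK293T cells with a GAL4-TRb LBD fusion and UAS-bla reporter, 3,000 cells/well in phenol red-free DMEM with 2% charcoal-stripped FBS. Exposed 18 h at 37C to 11 concentrations in triplicate; CCF4 460:530 nm ratio after 2 h, DMSO-referenced.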

A short description of test [2]: TOX21_TRB_BLA_Antagonist_Followup_viability: Viability Assessment in the Tox21 Thyroid Hormone Receptor beta Antagonism Beta-lactamase (BLA) Follow-Up Assay (AID 2283961). In short, it runs like this: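 HEK293T cells stably expressing GAL4-DBD/human TRβ-LBD with UAS-bla reporter, 3,000 cells/well in phenol red-free DMEM, 2% charcoal-stripped FBS. Compounds at 11 concentrations in triplicate, 18 h at 37C/5% CO2; viability by CellTiter-Glo luminescence after 30 min at room temperature.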

In test [3] the target is THRB (gene 7068) (UniProt P10828). Kind of test: TOX21_TRB_COA_Antagonist_Followup_ratio: Tox21 Thyroid Hormone Receptor beta Antagonism through Coactivator Recruitment Follow-Up Assay, Ratio (AID 2283967). In short, it runs like this:
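Cell-free TR-FRET coactivator recruitment with GST-tagged TRβ LBD (5.0 nM) and fluorescein-labeled SRC-2 peptide (200 nM) detected by terbium anti-GST antibody (2 nM). The 520:495 nm emission ratio was normalized to DMSO (0%) and T3 (100%).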

In test [4] the target is Retinoic acid receptor RXR-alpha (Homo sapiens) (UniProt P19793). Kind of test: TOX21_TR_RXR_BLA_Antagonist_Followup_ratio: Tox21 Thyroid Hormone Receptor beta Retinoid X Receptor alpha (RXRa) Antagonism Beta-lactamase (BLA) Follow-Up Assay, Ratio (AID 2283972). In short, it runs like this:
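RXRa-UAS-bla HEK293T cells in phenol red-free DMEM with 2% charcoal-stripped FBS; compounds at 11 concentrations in triplicate, 16 h at 37C. LiveBLAzer FRET-B/CCF4-AM substrate 2 h at room temperature; read as 460:530 nm ratio versus DMSO.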

A short description of test [5]: TOX21_TR_RXR_BLA_Antagonist_Followup_viability: Viability Assessment in the Tox21 Thyroid Hormone Receptor beta Retinoid X Receptor alpha (RXRa) Antagonism Beta-lactamase (BLA) Follow-Up Assay (AID 2283979). An outline of the steps: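 RXRa-UAS-bla HEK293T cells seeded 2,500/well in phenol red-free DMEM with 2% charcoal-stripped FBS, attached 5 h, then exposed to compounds at 11 concentrations in triplicate for 16 h at 37C/5% CO2. Viability read by CellTiter-Glo ATP luminescence; bidirectional fit versus DMSO.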

Test [6] addresses Nucleoli Translocation, AR (gene 367) (UniProt P10275). Kind of test: UPITT_HCI_U2OS_AR_TIF2_Nucleoli_Antagonist: University of Pittsburgh U2OS Androgen Receptor-Transcriptional Intermediary Factor 2 (AR-TIF2) Antagonism High Content Imaging Assay for Nucleoli Translocation (AID 2283997). An outline of the steps:
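U2OS cells expressing RFP-tagged human AR and GFP-tagged TIF2 were imaged by high-content fluorescence microscopy for red AR signal in the nucleolar region. Compounds were screened at 20 uM final (0.2% DMSO), with activity fitted relative to DHT as baseline.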

Test [7] in a line: CEETOX_H295R_ESTRADIOL_noMTC: CeeTox H295R High-throughput Steroidogenesis Assay for Estradiol, maximum tolerated concentration (MTC) filtered results only (AID 2283919; active = hit-call score of the fitted dose curve at least 0.9, where 1 is the maximum; inactive = score below 0.9). As to conditions: actives raise or lower the signal. In short, it runs like this: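 H295R human adrenal cells pre-stimulated 48 h with 10 uM forskolin, then exposed 48 h to chemical (0.1% DMSO final). Estradiol in medium measured by HPLC-MS/MS after MTBE extraction and dansyl derivatization; bidirectional fit versus DMSO, concentrations not MTT-filtered.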

A short description of test [8]: CEETOX_H295R_PROG_noMTC: CeeTox H295R High-throughput Steroidogenesis Assay for Progesterone (PROG), maximum tolerated concentration (MTC) filtered results only (AID 2283920; active = hit-call score of the fitted dose curve at least 0.9, where 1 is the maximum; inactive = score below 0.9). As to conditions: actives raise or lower the signal. In short, it runs like this: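 H295R human adrenal cells were prestimulated 48 h with 10 uM forskolin, then exposed 48 h to test chemical (0.1% DMSO final). Progesterone in medium was quantified by HPLC-MS/MS; bidirectional fitting versus DMSO, concentrations not MTC-filtered.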

Test [9] in a line: CEETOX_H295R_ESTRONE_noMTC: CeeTox H295R High-throughput Steroidogenesis Assay for Estrone, maximum tolerated concentration (MTC) filtered results only (AID 2283921; active = hit-call score of the fitted dose curve at least 0.9, where 1 is the maximum; inactive = score below 0.9). The settings on record: actives raise or lower the signal. An outline of the steps: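 H295R cells prestimulated 48 h with 10 uM forskolin, then exposed 48 h to chemical in 0.1% DMSO; medium estrone measured by HPLC-MS/MS after MTBE extraction and dansyl derivatization, fitted bidirectionally versus DMSO without MTT-based MTC filtering.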

In the next test the test system is DIO1 (gene 1733). In words: CCTE_GLTED_hDIO1: CCTE's human Deiodinase 1 (DIO1) Inhibition Assay, Great Lakes Toxicology and Ecology Division (GLTED) Lab (AID 2283987).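 Also: isolated human DIO1 enzyme in a cell-free setup rather than cells; enzyme activity read as free iodide liberated from substrate via Sandell-Kolthoff colorimetry.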 An outline of the steps: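 Cell-free human DIO1 enzyme was incubated with test chemical for 3 h, and iodide released from substrate was measured by Sandell-Kolthoff absorbance. Loss of signal versus DMSO baseline indicated inhibition; plates were run in triplicate.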

Test [10] deals with Thyroid hormone receptor alpha (Rattus norvegicus) + Thyroid hormone receptor beta (Rattus norvegicus) (UniProt P18113+P63059). Kind of test: TOX21_TR_LUC_GH3_Agonist_Followup: Tox21 GH3 Thyroid Hormone Receptor Agonism Luciferase Follow-Up Assay (AID 2283939). In short, it runs like this: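 Rat GH3 cells (1,500/well) in serum-free assay medium, treated with 15-point series, 92 uM to 5 nM final, for 24 h at 37C. Luciferase via ONE-Glo luminescence; gain of signal fitted against DMSO, T3 positive control.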

Another test concerns the target THRA (gene 7067) (UniProt P10827). In words: TOX21_TRA_COA_Agonist_Followup_ratio: Tox21 Thyroid Hormone Receptor alpha Agonism through Coactivator Recruitment Follow-Up Assay, Ratio (AID 2283948; active = hit-call score of the fitted dose curve at least 0.9, where 1 is the maximum; inactive = score below 0.9). An outline of the steps: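 Read-out is the 520/495 nm emission ratio (ex 340 nm), scaled between DMSO-only wells as 0% and T3 wells as 100%. It reflects fluorescein-SRC-2 peptide recruitment to GST-TRα LBD detected via terbium anti-GST antibody.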

The target in test [11] is THRB (gene 7068) (UniProt P10828). In words: TOX21_TRB_BLA_Agonist_Followup_ratio: Tox21 Thyroid Hormone Receptor beta Agonism Beta-lactamase (BLA) Follow-Up Assay, Ratio (AID 2283954). In short, it runs like this:
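Human TRβ LBD–GAL4 DBD fusion in GeneBLAzer UAS-bla HEK293T cells; 11 concentrations in triplicate, 18 h at 37°C/5% CO2, T3 as agonist control. CCF4-AM substrate 2 h at room temperature; 460:530 nm ratio fitted for gain of signal versus DMSO.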

For test [12] the target is unchanged. In words: TOX21_TRB_COA_Agonist_Followup_ratio: Tox21 Thyroid Hormone Receptor beta Agonism through Coactivator Recruitment Follow-Up Assay, Ratio (AID 2283963; active = hit-call score of the fitted dose curve at least 0.9, where 1 is the maximum; inactive = score below 0.9). An outline of the steps: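 Cell-free TR-FRET coactivator recruitment: GST-tagged TRβ LBD (5.0 nM) with 0.10% BSA incubated with compound, then fluorescein-SRC-2 peptide (200 nM) and Tb-anti-GST antibody (2 nM) added. 520:495 nm ratio normalized to DMSO (0%) and T3 (100%).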

In test [13] the target is Retinoic acid receptor RXR-alpha (Homo sapiens) (UniProt P19793). Kind of test: TOX21_TR_RXR_BLA_Agonist_Followup_ratio: Tox21 Thyroid Hormone Receptor beta Retinoid X Receptor alpha (RXRa) Agonism Beta-lactamase (BLA) Follow-Up Assay, Ratio (AID 2283968). In short, it runs like this:
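RXRa-UAS-bla HEK293T cells, 5 h attachment at 37C/5% CO2, then 11 concentrations in triplicate for 16 h; 9-cis retinoic acid positive control. FRET-B/GCCF4-AM substrate 2 h at room temperature; 460:530 nm ratio, fitted for gain versus DMSO.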

A short description of test [14]: TOX21_TR_RXR_BLA_Agonist_Followup_viability: Viability Assessment in the Tox21 Thyroid Hormone Receptor beta Retinoid X Receptor alpha (RXRa) Agonism Beta-lactamase (BLA) Follow-Up Assay (AID 2283970). An outline of the steps:
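RXRa-UAS-bla HEK293T cells, 2,500/well in phenol red-free DMEM with 2% charcoal-stripped FBS, dosed for 16 h at 37C. Viability measured by CellTiter-Glo ATP luminescence; fitted bidirectionally against DMSO baseline, loss of signal indicating cytotoxicity.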

Nucleoli Translocation, AR (gene 367), sequence (P10275 whole entry, looked up): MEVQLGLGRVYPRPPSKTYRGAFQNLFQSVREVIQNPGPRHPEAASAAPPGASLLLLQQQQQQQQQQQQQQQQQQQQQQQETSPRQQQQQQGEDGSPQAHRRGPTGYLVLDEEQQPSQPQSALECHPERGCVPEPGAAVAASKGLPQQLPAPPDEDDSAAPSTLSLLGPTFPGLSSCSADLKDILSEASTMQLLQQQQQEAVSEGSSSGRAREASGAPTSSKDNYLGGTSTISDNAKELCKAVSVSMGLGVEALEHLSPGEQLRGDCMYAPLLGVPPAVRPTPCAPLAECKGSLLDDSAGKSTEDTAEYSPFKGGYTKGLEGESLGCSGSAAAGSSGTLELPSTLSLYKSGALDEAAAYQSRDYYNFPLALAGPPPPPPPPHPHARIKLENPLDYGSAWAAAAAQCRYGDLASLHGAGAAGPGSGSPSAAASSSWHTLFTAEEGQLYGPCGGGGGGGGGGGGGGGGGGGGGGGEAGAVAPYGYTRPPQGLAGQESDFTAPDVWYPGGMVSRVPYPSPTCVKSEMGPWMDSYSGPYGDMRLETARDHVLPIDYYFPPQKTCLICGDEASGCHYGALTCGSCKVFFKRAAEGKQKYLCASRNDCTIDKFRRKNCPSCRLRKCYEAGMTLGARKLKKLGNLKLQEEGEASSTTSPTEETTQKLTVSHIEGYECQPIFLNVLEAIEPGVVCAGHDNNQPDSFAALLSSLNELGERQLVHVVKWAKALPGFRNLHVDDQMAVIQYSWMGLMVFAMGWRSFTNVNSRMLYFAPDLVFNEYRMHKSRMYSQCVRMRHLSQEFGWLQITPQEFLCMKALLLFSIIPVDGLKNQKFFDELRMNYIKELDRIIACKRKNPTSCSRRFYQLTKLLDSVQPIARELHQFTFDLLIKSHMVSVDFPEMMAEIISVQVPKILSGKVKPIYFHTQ
THRB (gene 7068), sequence (P10828 whole entry, looked up, the tested form may be a part): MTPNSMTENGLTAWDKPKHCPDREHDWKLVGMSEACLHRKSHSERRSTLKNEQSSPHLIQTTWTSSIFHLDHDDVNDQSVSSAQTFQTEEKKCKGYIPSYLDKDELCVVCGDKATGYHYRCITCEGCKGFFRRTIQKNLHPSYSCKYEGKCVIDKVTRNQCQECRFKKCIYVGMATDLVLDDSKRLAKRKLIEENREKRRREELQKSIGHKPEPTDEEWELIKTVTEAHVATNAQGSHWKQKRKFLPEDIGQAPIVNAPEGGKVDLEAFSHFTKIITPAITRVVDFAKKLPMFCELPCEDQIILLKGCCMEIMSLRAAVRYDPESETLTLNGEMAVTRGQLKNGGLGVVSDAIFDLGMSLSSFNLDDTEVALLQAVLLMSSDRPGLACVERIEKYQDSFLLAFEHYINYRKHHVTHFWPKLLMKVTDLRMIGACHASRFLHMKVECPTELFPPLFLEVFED
Retinoic acid receptor RXR-alpha (Homo sapiens), sequence (P19793 whole entry, looked up): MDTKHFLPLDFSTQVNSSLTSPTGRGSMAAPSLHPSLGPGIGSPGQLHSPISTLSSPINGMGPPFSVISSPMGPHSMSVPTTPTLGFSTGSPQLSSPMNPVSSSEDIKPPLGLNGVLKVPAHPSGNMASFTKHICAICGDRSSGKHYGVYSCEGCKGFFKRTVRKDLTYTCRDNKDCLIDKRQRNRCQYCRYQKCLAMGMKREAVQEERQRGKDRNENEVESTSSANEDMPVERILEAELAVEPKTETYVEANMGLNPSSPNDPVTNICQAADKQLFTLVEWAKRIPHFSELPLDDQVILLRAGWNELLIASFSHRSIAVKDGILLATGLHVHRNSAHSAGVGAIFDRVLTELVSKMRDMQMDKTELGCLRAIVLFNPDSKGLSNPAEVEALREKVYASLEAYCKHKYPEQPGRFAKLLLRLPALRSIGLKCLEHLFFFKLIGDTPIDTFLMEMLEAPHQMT
THRA (gene 7067), sequence (P10827 whole entry, looked up, the tested form may be a part): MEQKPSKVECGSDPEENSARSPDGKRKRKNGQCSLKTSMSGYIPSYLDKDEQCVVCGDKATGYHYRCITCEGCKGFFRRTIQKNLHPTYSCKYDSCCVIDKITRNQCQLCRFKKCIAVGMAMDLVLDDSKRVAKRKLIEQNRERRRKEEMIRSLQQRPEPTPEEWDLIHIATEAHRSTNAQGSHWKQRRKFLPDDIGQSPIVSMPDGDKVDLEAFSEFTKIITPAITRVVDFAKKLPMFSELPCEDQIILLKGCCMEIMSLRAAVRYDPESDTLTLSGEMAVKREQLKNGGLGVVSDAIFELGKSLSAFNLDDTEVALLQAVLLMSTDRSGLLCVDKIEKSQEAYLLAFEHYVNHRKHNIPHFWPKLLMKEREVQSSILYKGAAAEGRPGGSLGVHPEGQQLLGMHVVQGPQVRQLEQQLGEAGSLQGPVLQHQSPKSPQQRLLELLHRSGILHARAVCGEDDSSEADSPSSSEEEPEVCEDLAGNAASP
Thyroid hormone receptor alpha (Rattus norvegicus) + Thyroid hormone receptor beta (Rattus norvegicus), sequence (P63059 whole entry, looked up): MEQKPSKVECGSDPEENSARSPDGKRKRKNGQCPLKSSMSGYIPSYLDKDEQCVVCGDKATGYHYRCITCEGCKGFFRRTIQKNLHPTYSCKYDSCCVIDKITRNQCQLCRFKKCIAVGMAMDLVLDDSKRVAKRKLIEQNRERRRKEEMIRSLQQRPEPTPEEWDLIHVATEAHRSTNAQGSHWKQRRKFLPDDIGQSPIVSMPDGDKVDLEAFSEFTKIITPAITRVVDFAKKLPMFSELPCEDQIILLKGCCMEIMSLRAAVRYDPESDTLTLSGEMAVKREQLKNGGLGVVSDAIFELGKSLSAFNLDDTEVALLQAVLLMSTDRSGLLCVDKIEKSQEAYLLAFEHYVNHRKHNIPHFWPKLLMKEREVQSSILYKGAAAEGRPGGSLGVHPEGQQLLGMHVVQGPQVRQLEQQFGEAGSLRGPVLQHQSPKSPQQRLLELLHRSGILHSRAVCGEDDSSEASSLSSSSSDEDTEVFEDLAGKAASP
Thyroid hormone receptor alpha (Rattus norvegicus) + Thyroid hormone receptor beta (Rattus norvegicus), sequence (P18113 whole entry, looked up): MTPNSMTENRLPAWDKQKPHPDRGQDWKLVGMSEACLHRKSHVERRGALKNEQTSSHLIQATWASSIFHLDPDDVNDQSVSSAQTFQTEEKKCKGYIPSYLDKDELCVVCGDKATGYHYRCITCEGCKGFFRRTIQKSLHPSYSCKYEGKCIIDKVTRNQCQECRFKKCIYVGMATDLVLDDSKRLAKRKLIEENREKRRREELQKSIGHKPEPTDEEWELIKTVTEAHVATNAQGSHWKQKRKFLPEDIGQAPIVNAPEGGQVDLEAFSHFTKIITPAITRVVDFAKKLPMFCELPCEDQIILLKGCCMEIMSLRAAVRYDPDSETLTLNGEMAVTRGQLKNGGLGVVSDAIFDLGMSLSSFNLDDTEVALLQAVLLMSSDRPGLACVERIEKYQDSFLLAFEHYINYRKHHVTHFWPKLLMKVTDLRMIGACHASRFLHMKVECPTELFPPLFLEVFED

As to `C#C[C@]1(O)CC[C@H]2[C@@H]3CCc4cc(O)ccc4[C@H]3CC[C@@]21C`, the AC50 (with THRB (gene 7068) [1]; in test [4]) was 38.3 µM (active) each time. Moreover, the molecule was called inactive (in test [2]; in the test with THRB (gene 7068) [3]; in [5]).
In the case of `CCO[Si](CC)(OCC)OCC`, the result in test [6] was inactive.
Turning to `CCCCCCOc1ccc(O)cc1`, in [6], the AC50 is 50 µM (active).
Turning to `CC(=O)OC/C=C(C)/C=C/C=C(C)/C=C/C1=C(C)CCCC1(C)C`, the outcome in [7] and in test [9] was inactive. In addition, the AC50 in test [8] was 34 µM (active).
Consider `CCCCCCCCOC(=O)c1ccc(O)cc1`, for which, in the test with DIO1 (gene 1733), the AC50 was 86.4 µM (active).
For `OC[C@H]1O[C@@H](O[C@H]2[C@H](O)[C@@H](O)[C@H](O)O[C@@H]2CO)[C@H](O)[C@@H](O)[C@H]1O`, in [6], the call was inactive.
As to `CC/C(=C(\c1ccccc1)c1ccc(OCCN(C)C)cc1)c1ccccc1`, in the test with DIO1 (gene 1733), the AC50 is 56.9 µM (active) and 72.6 µM (active).
`CCCCCCC(C)O` (stereo unspecified): the result (in [10]; with THRA (gene 7067); with THRB (gene 7068) [11]; in the test with THRB (gene 7068) [12]; in test [13]; in [14]) was inactive.
Turning to `FC(F)(F)c1ccc(Cl)c(Cl)c1`, the outcome in [6] was inactive.
With `CCCCCC1C(=O)CCC1CC(=O)OC` (stereo unspecified), in [8], the outcome was inactive.
Consider `CCC(C)(C)C1CCC(=O)CC1`, for which, in [6], the call was inactive.
`CC1COC(=O)O1` (stereo unspecified): the molecule was classed as inactive in test [6].
Turning to `CC(C)(C)c1cccc(O)c1`, the outcome in [6] was inactive.
Take `COC(=O)c1ccc(C(=O)OC)cc1`: the result in [7] and in [9] was inactive.
